About 280 (8.5%) of roughly 3,300 compounds were called active. Many of the other results were omitted from the sample, so actives are more common in it than they were. Values without a mark were called inactive.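 The calls were made as follows: active = mean growth inhibition over the two runs of 50% or more; inactive = mean growth inhibition under 50%.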
assay: A549 NSCLC cell proliferation inhibitors – ATP luminescence, human non-small cell lung line, primary screen (AID 371); details: at 10 µM, stronger effect = higher value;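 also: compound exposure lasted 72 h before the ATP read; 0% = untreated cell signal and 100% = no luminescence left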

| SMILES | growth inhibition |
| --- | --- |
| Cc1ccc(-n2c(N)c(C(N)=O)sc2=S)cc1 | 6.9% |
| O=C(O)CCCCCCC1C(=O)NC(=O)N1CCC(O)C1CCCCC1 (stereo not given) | -11.2% |
| CNC(=O)c1cc2ccccc2o1 | -3.18% |
| O=C(Cc1cscn1)c1ccc(O)cc1O | 2.87% |
| COCc1cc(=O)[nH]c(Nc2nc3ccccc3o2)n1 | 66.6% (active) |
| Cc1ccc2[nH]c3c(c2c1)CN(C(=O)CN1CCCc2ccccc21)CC3 | 69% (active) |
| CN(C=C1C(=O)CC(C)(C)CC1=O)CCN1CCNCC1 | 3.03% |
| COc1ccccc1C(CC(=O)Nc1nccs1)c1ccco1 (stereo not given) | 11.7% |
| Clc1cccc(-c2nn3c(COc4ccccc4)nnc3s2)c1 | -1.72% |
| CC(C)OCCCn1c(=N)c(C(N)=S)cc2c(=O)n3ccccc3nc21 | 42.5% |
| CCOC(=O)c1c(CNCCN(CC)CC)n(C)c2cc(Br)c(OC)cc12 | 33.7% |
| CNCCCC1c2ccccc2C=Cc2ccccc21 | 60% (active) |
| COc1cc2nc(N3CCN(C(=O)C4CCCO4)CC3)nc(N)c2cc1OC (stereo not given) | 15.4% |
| CCN(CC)CCNC(=O)c1cc(S(C)(=O)=O)ccc1OC | -4.61% |
| CCSc1nnc(NC(=O)NCC(F)(F)F)s1 | -0.28% |
| CC1(C)Cc2c(C#N)c(NCCc3ccccc3)nc(-c3ccco3)c2CO1 | 1.2% |
| Cc1cccc(OCc2nc(C)cc(=O)[nH]2)c1 | 1.95% |
| Cc1nc2sccn2c(=O)c1CCN1CCC(=C(c2ccc(F)cc2)c2ccc(F)cc2)CC1 | 92.5% (active) |
| CC(C(=O)N1CCCCC1)N1C(=O)c2ccccc2C1=O (stereo not given) | -14.3% |
| COCCCNC(=O)c1c(N)n(/N=C/c2cccnc2)c2nc3ccccc3nc12 | 4.43% |
| COC(=O)CSC1=C(C#N)C(=O)NC2(CCCCC2)S1 | 7.6% |
| Cc1ccc2[nH]c3c(N4CCN(Cc5ccc6c(c5)OCO6)CC4)ncnc3c2c1 | 83.9% (active) |
| C[C@]12CC[C@@H]3c4ccc(O)cc4CC[C@H]3[C@@H]1CC[C@@H]2OC(=O)CCC(=O)O | 14.8% |
| N#CC1=C2SCC(O)(c3ccccc3)N2C(=O)CC1c1ccccc1 (stereo not given) | 61.5% (active) |
| COc1ccc(CC(=O)Nc2cccc(-c3nnc(-c4ccco4)o3)c2)cc1 | 64% (active) |

| SMILES | growth inhibition |
| --- | --- |
| Nc1nc(Cl)nc2c1ncn2[C@@H]1O[C@H](CO)[C@@H](O)[C@H]1O | 33.3% |
| Cc1cc(Cl)ccc1OCC(=O)OC(C)C(=O)N(C)C (stereo not given) | -0.96% |
| CCN(CC)CCn1c(O)c(N=O)c2ccccc21 | 2.91% |
| CCSc1nnc(NC(=O)C(C)(C(F)(F)F)C(F)(F)F)s1 | 61.8% (active) |
| CCCCN(CCCC)C(=O)CSc1nnc2n(C)c(=O)c3c4c(sc3n12)CCCC4 | 70% (active) |
| O=C(O)C1CC=CCC1C(=O)N1CCN(c2nc(-c3ccccc3)c3ccccc3n2)CC1 (stereo not given) | 25.7% |
| O=C1OC(Nc2ccc(Br)cc2F)c2ccccc21 (stereo not given) | 3.02% |
| Cc1cc(=O)[nH]c(COc2ccccc2)n1 | 6.76% |
| Cc1ccc2c(c1)[C@@H]1CN(C)CC[C@@H]1N2S(=O)(=O)c1ccc(F)cc1 | 10.7% |
| O=C1c2ccccc2C(=O)N1CC1c2ccccc2CCN1C(=O)N1CCOCC1 (stereo not given) | 5.08% |
| CCCc1nc(N2CCCC2)c(C#N)c2c1CCCC2 | 20.2% |
| Cn1c(=O)c2c(nc(Oc3ccc4c(c3)OCO4)n2Cc2ccc(Br)cc2)n(C)c1=O | 38% |
| Cc1ccc(C(C)C)c(OCCNc2nc3c(c(=O)n(C)c(=O)n3C)n2C)c1 | 20.2% |
| COn1c(=S)[nH]c2ccccc2c1=O | 3.49% |
| c1coc(CNc2ncnc3ccccc23)c1 | 23.6% |
| CC1(C)CC(=O)C(CCCN2C(=O)c3ccccc3C2=O)C(=O)C1 | 0.69% |
| N#Cc1c(N2CCCCC2)nc(N2CCCCC2)c2c1CCN(Cc1ccccc1)C2 | 19.3% |
| CCOC(=O)CSC1=C(C#N)C(c2ccc(OC)cc2)C2=C(CC(C)(C)CC2=O)N1 (stereo not given) | 9.46% |
| Cc1ccc(/C(O)=C2/C(=O)C(=O)N(Cc3ccco3)C2c2cccs2)cc1 (stereo not given) | -0.53% |
| COc1cc(C(=O)Nc2ccc(O)cc2C(=O)O)ccc1OC(C)=O | 2.72% |
| COc1cc(NC2=CC(=O)CC(C)(C)C2)cc(OC)c1OC | 3.91% |
| CC1N(O)C(c2ccc(Cl)cc2Cl)N(O)C1(C)C (stereo not given) | -11.8% |
| O=C(Nc1ccccn1)c1ccc(=O)[nH]n1 | 5.88% |
| Nc1[nH]nc2nc(NCc3ccccc3)c3c(c12)CCN(Cc1ccccc1)C3 | 24.5% |
| O=C(Nc1ccccc1)c1cc(N2CCOCC2)nc2ccccc12 | 8.97% |

Source: PubChem BioAssay AID371 (SRMLSC, 2006)
